Screens: PubChem, The Scripps Research Institute Molecular Screening Center
TEAD-YAP inh: TEAD-YAP interaction inhibition, primary screen, TEAD-YAP interaction inhibitor project, luminescence, HEK-TIYL cells. TEAD-Gal4/YAP UAS-luciferase luminescence. inhibition, % at 9.12 µM. 640,000 tested, 1.4% active. AID 1259422, 2018; in the data active = inhibition above about 32%;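 also: 0% = median of test compound wells and 100% = reference inhibitor wells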
MITF inh: MITF inhibitors, primary screen, biochemical, AlphaScreen, human; Microphthalmia-associated transcription factor (Homo sapiens), O75030; AlphaScreen MITF homodimerization, bead proximity signal; inhibition, % at 2.6 µM; 650,000 tested, 0.91% active; AID 1259374, 2018; in the data active = inhibition above about 50%;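 also: 0% = vehicle wells with protein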
Target sequence (O75030 whole entry, looked up): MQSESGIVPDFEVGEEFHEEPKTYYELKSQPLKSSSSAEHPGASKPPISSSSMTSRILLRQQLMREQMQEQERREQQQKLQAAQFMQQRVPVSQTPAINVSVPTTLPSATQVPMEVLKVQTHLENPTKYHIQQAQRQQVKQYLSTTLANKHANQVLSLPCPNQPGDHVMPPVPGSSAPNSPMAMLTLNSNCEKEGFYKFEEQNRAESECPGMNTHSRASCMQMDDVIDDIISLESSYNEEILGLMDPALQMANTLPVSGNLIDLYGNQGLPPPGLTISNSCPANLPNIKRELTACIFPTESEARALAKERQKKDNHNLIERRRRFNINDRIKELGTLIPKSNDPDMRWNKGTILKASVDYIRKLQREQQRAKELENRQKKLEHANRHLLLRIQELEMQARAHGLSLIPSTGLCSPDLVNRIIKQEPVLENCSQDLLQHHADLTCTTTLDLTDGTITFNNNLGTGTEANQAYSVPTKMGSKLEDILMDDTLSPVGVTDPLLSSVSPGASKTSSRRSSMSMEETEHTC
FBW7 activator: FBW7 E3 ligase activators, primary screen, biochemical, AlphaScreen, human. AlphaScreen FBW7–phospho-cyclin E peptide binding, activator screen. normalized activity (activation), % at 26.1 µM. 650,000 tested, 0.13% active; in the data active = normalized activity above about 1.9%;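 also: purified mutant Fbw7 with reduced substrate affinity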
GPR151 activ: activators of human GPR151, primary screen, cell-based, PathHunter beta-arrestin, luminescence. activation, % at 11.2 µM. AID 1508602, 2020. G-protein coupled receptor 151 (Homo sapiens), Q8TDV0. PathHunter beta-arrestin GPR151 cells. 650,000 tested, 1% active; in the data active = activation above about 4.9%;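 also: 0% = median of compound wells and 100% = cells with positive control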
Starred values were filed as active, the others as inactive; x = no result shown. A selection: hits, their analogues and other compounds. The true share with any hit is near 3.5%.

SMILES	TEAD-YAP inh	MITF inh	FBW7 activator	GPR151 activ
CN(c1ncccc1CNc1nc(Nc2ccc3c(c2)CC(=O)N3)ncc1C(F)(F)F)S(C)(=O)=O	77*	7	0	-1
COc1cc(Nc2nc(-c3ccc(C(N)=O)cc3)nc3c2ncn3Cc2ccc(C(F)(F)F)cc2)cc(OC)c1OC	53*	3	0	1
Cc1cc(C)c2oc(-c3cccc(NC(=O)COc4cc(C)c(Cl)c(C)c4)c3)nc2c1	42*	-16	0	0
COc1cccc(CN2CCC(C(=O)N3CCc4ccccc4C3)CC2)c1O	1	51*	1	1
Cc1cc(I)cnc1NC(=O)c1ccccc1[N+](=O)[O-]	58*	7	0	0
CCOC(=O)c1c(NC(=O)c2ccc(OCC)c([N+](=O)[O-])c2)sc2c1CCCC2	3	6	0	-2
Cc1c(CCNC(=O)CCC2(C)CCC(=O)N2)c2ccccc2n1-c1ccccc1 (stereo unspecified)	9	5	0	2
COC(=O)C1=C(N)Oc2cc(C)n(CC3CCCO3)c(=O)c2C1c1ccc(Cl)cc1 (stereo unspecified)	1	-21	2.3*	-1
CCOc1ccc(C(=O)NC(=S)Nc2ccccn2)cc1	86*	13	1	-8
Cc1cc(N2CCCCC2)nc(NCc2ccccc2)n1	48*	-11	0	2
CCCOc1ccccc1C1C(C(=O)OC2CCCC2)=C(C)NC2=C1C(=O)CC(C)(C)C2 (stereo unspecified)	2	0	0	-1
CCc1cc(-c2oncc2-c2ccc(Br)cc2)c(O)cc1OC	55*	-3	0	0
O=C(NCCCN1CCOCC1)c1ccc([N+](=O)[O-])cc1	6	-5	0	-1
CC1CC(C)(C)Nc2ccc(OC(=O)c3ccccc3)cc21 (stereo unspecified)	44*	-5	0	0
CCOc1cc(CN2CCCCC2)ccc1OC	10	2	0	1
O=C(COc1ccc(/C=C2/NC(=O)N(c3ccccc3)C2=O)cc1)Nc1ccc(F)cc1	3	15	0	-1
COc1cc(/C=N/NC(=O)COc2ccc(Cl)cc2Br)ccc1O	6	13	0	0
O=C(c1cc(COc2ccc3ncccc3c2)on1)N1CCCC(OCc2ccccn2)C1 (stereo unspecified)	39*	6	0	2
CNc1ccc(Cl)cc1C(=O)c1cc(OC)c(OC)c(OC)c1	54*	15	0	0
CCOCCCNC(=O)c1ccc2nc(-c3ccco3)c(-c3ccco3)nc2c1	12	20	-1	-2
Cc1ccc(CCC(=O)Nc2ccc(Cl)cn2)o1	41*	4	0	-1
Cc1ccccc1NC(=O)Nc1ccc(C(N)=O)cc1	-4	-3	0	-1
Cc1cccc(/C=N/Nc2nncc3ccccc23)c1	67*	-6	0	-6
CCOc1ccccc1N1CCN(C(=O)c2cc(OC)c(OC)c(OC)c2)CC1	64*	-4	0	1
Oc1ccc(CN2CCN(c3ccccc3)CC2)c2cccnc12	5	31	0	0
SMILES	TEAD-YAP inh	MITF inh	FBW7 activator	GPR151 activ
Cc1nn(-c2ccc(F)cc2)c2ncc(C(=O)NCCCn3ccnc3)c(Cl)c12	65*	-9	0	-1
COc1ccc(-c2cc(NCCc3ccc(O)cc3)nc(N)n2)cc1	-44	7	0	-1
CCc1cccc(CC)c1NS(=O)(=O)c1ccc2c(c1)NC(=O)CC(=O)N2	-6	1	0	-1
CNC(=O)/C(C#N)=C/c1c(Oc2cc(C)ccc2C(C)C)nc2ccccn2c1=O	34*	8	0	-6
O=C(c1ccccc1)N1CC(COc2ccccc2)OC(c2cccc([N+](=O)[O-])c2)O1 (stereo unspecified)	15	7	0	1
CCOC(=O)C1=C(C)N=c2s/c(=C/c3ccc(OC(C)=O)c(OC)c3)c(=O)n2C1c1cccs1 (stereo unspecified)	-3	-8	0	-1
N#Cc1ccccc1NC(=O)COC(=O)CSc1nnc(-c2ccc3c(c2)OCO3)o1	38*	-1	0	-2
CC1CCCN(c2cc(NCCN(C)CCO)c3c4c(onc24)-c2ccccc2C3=O)C1 (stereo unspecified)	39*	61*	-1	-2
COc1ccccc1C(=O)Nc1ccc2nc(SC(C)c3ccccc3)sc2c1 (stereo unspecified)	54*	-4	0	3
CC[n+]1c(C)oc2ccc(-c3ccccc3)cc21	-1	5	0	0
CCc1ccccc1NC(=O)c1ccc(F)c(S(=O)(=O)N2CCN(c3cccc(C)c3)C(C)C2)c1 (stereo unspecified)	35*	11	0	-1
Cn1c(C(=O)O)c(CC(=O)NCC2COc3ccccc3O2)c2ccccc21 (stereo unspecified)	-6	17	0	2
Cc1c(C#N)c(O)n(CCO)c(=O)c1N=Nc1ccccc1C(=O)O	12	16	0	-1
COc1cccc(/C=N\Nc2ccccn2)c1O	-44	61*	-1	-2
Cc1ccc(CNC(=O)c2ccc3c(c2)NC(=O)C(CSCc2ccc(F)cc2Cl)N3)cc1 (stereo unspecified)	8	11	0	0
COc1ccc(S(=O)(=O)N(CC(=O)O)Cc2ccccc2)cc1C	12	-14	0	-1
COc1cc(OC)cc(C(=O)c2c(N)sc3c2CCC(C)C3)c1 (stereo unspecified)	54*	-5	0	1
C=CCN1C(=O)/C(=C/c2ccc(OC(C)CC)c(OC)c2)C(=O)NC1=S (stereo unspecified)	-15	-9	0	0
COc1ccc(C2=CC(c3cc(OC)c(OC)c(OC)c3)n3ncnc3N2)cc1 (stereo unspecified)	63*	2	0	0
CCOC(=O)c1c(NC(=O)CCl)sc(SC#N)c1-c1ccccc1	-9	15	0	-2
NC(=O)c1ccsc1NC(=O)CSc1nnc(-c2ccco2)n1-c1ccccc1	43*	5	0	1
COc1c(O)ccc(/C=N/NC(=O)Cc2cccc3ccccc23)c1[N+](=O)[O-]	-4	15	0	2
O=C(Nc1nc(-c2cccs2)cs1)c1ccncc1	35*	12	0	-1
COc1ccc2cc(S(=O)(=O)c3ccc(F)cc3)c(=O)oc2c1	1	-4	0	-1
COc1cccc(C2C(C(C)=O)=C(O)C(=O)N2c2nc3ccccc3s2)c1 (stereo unspecified)	-46	8	0	0
